Test results published in PubChem BioAssay AID463082 (The Scripps Research Institute Molecular Screening Center, 2010).
About 4,900 (1.5%) of roughly 330,000 compounds were called active. This is one part of a sample in which actives are shown more often than they occur. Unmarked numbers belong to inactive results.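 How the source made its calls: active means inhibition above the mean inhibition across the screen plus 3 SD (cut at about 25% in these data); inactive means the rest.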

Target: Platelet-activating factor acetylhydrolase (Homo sapiens) (UniProt Q13093)
Experiment: inhibition of plasma PAF acetylhydrolase – biochemical, fluorescence polarization, human, primary screen (AID 463082);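 further: inhibitors block binding of the rhodamine activity-based probe so polarization drops; 0% = enzyme with DMSO and 100% = wells lacking pPAFAH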
Details: recombinant pPAFAH, FP-rhodamine probe fluorescence polarization; at 3.39 µM; hits give high values

Platelet-activating factor acetylhydrolase (Homo sapiens), sequence (Q13093 whole entry, looked up): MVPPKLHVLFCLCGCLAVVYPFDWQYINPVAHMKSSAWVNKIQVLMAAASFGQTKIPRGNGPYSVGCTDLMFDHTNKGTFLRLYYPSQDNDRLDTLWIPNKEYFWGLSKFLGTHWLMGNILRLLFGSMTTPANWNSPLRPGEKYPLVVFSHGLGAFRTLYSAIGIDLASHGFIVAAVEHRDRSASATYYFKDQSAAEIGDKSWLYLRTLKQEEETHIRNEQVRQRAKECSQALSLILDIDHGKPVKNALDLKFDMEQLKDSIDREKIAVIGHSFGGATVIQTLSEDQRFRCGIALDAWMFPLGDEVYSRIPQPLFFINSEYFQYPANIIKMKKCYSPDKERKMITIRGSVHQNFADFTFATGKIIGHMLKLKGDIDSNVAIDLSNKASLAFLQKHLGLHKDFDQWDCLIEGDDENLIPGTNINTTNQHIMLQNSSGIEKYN

Compound	inhibition
Cc1ccccc1CS(=O)(=O)CC1(O)CCN(C(=O)c2cccc(C(F)(F)F)c2)CC1	-7.07%
CC(=O)c1sc2nc(SCC(=O)N3CCCCC3)[nH]c(=O)c2c1C	13.1%
CC(=O)Nc1ccc(S(=O)(=O)Nc2nc(-c3ccc(C(C)(C)C)cc3)cs2)cc1	25.1% (active)
COCCN1C(=O)C(=O)/C(=C(/O)c2ccc(S(=O)(=O)N3CCCCC3)cc2)C1c1ccc(OC)c(OC)c1 (configuration not stated)	-2.4%
Nc1c(C(=O)NCc2ccccc2)sc2nc3c(cc12)C(=O)CCC3	9%
Cn1nccc1NC(=O)Nc1ccc(OC(F)(F)F)cc1	-4.08%
COc1ccc(Cl)cc1NC(=O)COC(=O)C(CC(C)C)N1C(=O)C2CC=CCC2C1=O (configuration not stated)	-2.85%
CC(=O)Nc1ccc(S(=O)(=O)Nc2cccc(NC(=O)C(C)(C)C)c2)cc1	6.07%
O=C(Nc1ccc(Br)cc1)c1cc(S(=O)(=O)Nc2ccccn2)ccc1Cl	4.67%
CC/C(O)=C1\C(=O)CC(C)(C)CC1=NCCc1nc2ccccc2[nH]1	-2.43%
COc1cc(OC)cc(C(=O)NNC(=O)Cc2cccs2)c1	19.8%
CC(C)N1CCC(=NNc2ccc([N+](=O)[O-])cc2S(=O)(=O)N2CCOCC2)CC1	5.77%
COCC1CCCN(Cc2nc(-c3ccc4c(c3)OCO4)no2)C1 (configuration not stated)	0.91%
COc1cc2ccccc2cc1C(=O)Nc1ccc(N2CCOCC2)cc1	11.2%
COc1ccc(N2CC(NS(=O)(=O)c3ccc4ccccc4c3)CC2=O)cc1 (configuration not stated)	4.81%
CSc1nnc(SCc2nc3sc(C(=O)O)c(C)c3c(=O)[nH]2)s1	49.9% (active)
CCN1/C(=C\c2ccc3ccccc3[n+]2CC)Sc2cc(C)ccc21	36.3% (active)
COCCNC(=O)/C(C#N)=C/c1cccc(OCc2ccccc2)c1	2.65%
C#CCOCCOCCOCCNc1nc(N2CCN(C(=O)C(Cc3ccc(O)cc3)n3cc(C(N)CC(C)C)nn3)CC2)nc(N2CCN(C(=O)C(Cc3ccc(O)cc3)n3cc(C(N)C(C)CC)nn3)CC2)n1 (configuration not stated)	0.55%
CC(C)CC(=O)Nc1cc(C(F)(F)F)ccc1N1CCOCC1	-1.9%
N[C@@H](Cc1ccccc1)C(=O)N1CCC(C(=O)NCC(=O)Nc2ccc(F)cc2)CC1	2.49%
O=C1CSc2ccc(C(=O)NCc3ccccn3)cc2N1	0.84%

Compound	inhibition
Cc1cc(O)c(C(=O)/C=C/c2c(F)c(F)c(F)c(F)c2F)c(=O)o1	27.7% (active)
CCN(CC)S(=O)(=O)c1ccc(N2CCOCC2)c(NC(=O)C(C)Oc2ccc(F)cc2)c1 (configuration not stated)	10.3%
CCOC(=O)CNC(=O)CSc1ncccc1-c1nc2ccccc2[nH]1	3.09%
COc1ccc(OC)c(Nc2nc(-c3ccc(O)c(O)c3)cs2)c1	49.9% (active)
O=C(O)C(c1ccccc1)N1C(=O)/C(=C\c2ccc(-c3cccc(Cl)c3)o2)SC1=S (configuration not stated)	70.4% (active)
Cn1cccc1C(C#N)c1ccccc1C#N (configuration not stated)	6.28%
Cc1ccc2nc(-c3ccc(SCC(=O)Nc4cc(C)on4)nc3)[nH]c2c1	-7.51%
O=C(COC(=O)CC1CC2CCC1C2)NC(=O)NC1CCCC1 (configuration not stated)	2.89%
CC(C)n1cnc2c(NCc3ccccc3)cc(OCC3CCN(C)CC3)cc21	11.1%
CN(C)C(=O)c1nc2ccc(Cl)cn2c1CN1CCN(c2ncccn2)CC1	-1.11%
O=C(COC(=O)c1ccc(S(=O)(=O)N2CCc3ccccc3C2)cc1)NC(=O)NCc1ccco1	-5.65%
C=C(C)COc1ccc(-c2n[nH]c(C)c2-c2ccccc2OC)c(O)c1	26.2% (active)
CN1C(=O)/C(=C/c2ccco2)SC1=Nc1cccc(C(=O)O)c1	25.1% (active)
CSc1ccc(/C=C/C(=O)NC23CC4CC(CC(C4)C2)C3)cc1	-0.12%
O=C(CSc1ncnc2c1oc1ccccc12)NC1CCCC1	-0.51%
O=C(COc1ccc(S(=O)(=O)NCCc2ccccc2)cc1)N1CCCC1	26.8% (active)
CC(=O)c1ccc(-c2ccc(Cn3c(C)nc4cc(N)c(C)nc43)cc2)cc1	3.76%
OCCCC1CCCCN1Cc1nc(Cc2ccccc2Cl)no1 (configuration not stated)	-2.08%
CN(CCOc1ccccc1)C(=O)c1cc(-c2ccco2)nc2ccccc12	17.3%
COc1ccc(S(=O)(=O)NCC(c2ccco2)N2CCOCC2)cc1 (configuration not stated)	-0.61%
O=C(NCCCN1CCCC1=O)c1ccc(S(=O)(=O)Nc2ccccc2)cc1	28.1% (active)
CC(=O)Oc1c(C(=O)c2nnc(C)o2)c(=O)n(Cc2ccccc2)c2ccccc12	4.19%

Compound	inhibition
Cc1cc(NC(=O)c2ccccc2C)no1	2.84%
CC(=O)c1ccc(S(=O)(=O)NCCC(=O)N2CCN(c3ccccn3)CC2)cc1	-1.99%
Cc1cc(C)c(C(=O)CSc2nc(C)cc(=O)[nH]2)c(C)c1	8.8%
N#CC1=C(N)C(C#N)(C#N)[C@H](c2ccsc2)[C@H]2COCC=C12	3.03%
CCCN(CC(=O)Nc1ccccc1C)C(=O)c1ccc2[nH]c3c(c2c1)CC(C)CC3 (configuration not stated)	2.57%
Cn1c2ccccc2c2cc(/C=C(\NC(=O)c3ccccc3)C(=O)NCC(=O)O)ccc21	24.7% (active)
Cc1ccc(S(=O)(=O)N(CC(=O)Nc2cccnc2)c2ccc(Br)cc2)cc1	3.28%
COC(=O)c1ccc(C(NC(=O)OCc2ccccc2)/C(C)=C/[C@@H](C)C(=O)NCc2ccc(OC)c(OC)c2)cc1 (some centres not stated)	40.4% (active)
CCOc1ccccc1NC(=O)CCc1nnc2ccc(NCc3ccco3)nn12	6.27%
COc1cccc(NC(=O)NCCN2CCCCC2)c1	3.86%
COC(=O)c1cc(S(=O)(=O)N2CCN(c3cc(C)ccc3C)CC2)c[nH]1	-4.07%
O=C(Nc1nc(-c2ccco2)c(-c2ccco2)s1)c1ccco1	43% (active)
O=C(Cc1ccc(Br)cc1)NCCc1ccccc1	-2.54%
O=C(O)c1ccc(N/N=C/c2ccc3ncccc3c2)cc1	4.87%
N#CC1(NC(=O)COC(=O)Cc2n[nH]c(=O)c3ccccc23)CCCCC1	0.43%
O=C(Nc1ccc(F)cc1)N1CCCC(c2nc3c(nnn3Cc3ccccc3Cl)c(=O)[nH]2)C1 (configuration not stated)	1.47%
CN(C(=O)COC(=O)Cc1ccccc1[N+](=O)[O-])C1CCS(=O)(=O)C1 (configuration not stated)	-1.36%
COc1ccc(C(CNC(=O)c2ccc(NS(=O)(=O)c3ccc(F)c(C)c3)cc2)N(C)C)cc1 (configuration not stated)	7.73%
O=C(N=C1SC2CS(=O)(=O)CC2N1c1ccccc1)c1ccccc1 (configuration not stated)	-2.21%
Cc1cc(C)cc(N(CC(=O)NC2CCCC2)C(=O)CCC(=O)Nc2nccs2)c1	1.33%
CCN(C(=O)COC(=O)c1cc(NS(=O)(=O)c2ccc(Cl)c([N+](=O)[O-])c2)ccc1O)C1CCCCC1	-1.02%
CCc1cccc(C)c1NC(=O)COC(=O)CC1CCCC1	31.2% (active)

Compound	inhibition
O=c1cc(CN2CCN(S(=O)(=O)/C=C/c3ccccc3)CC2)c2ccc(O)cc2o1	2.78%
COc1nc(Oc2ccc(=O)n(C)n2)nc(N(C)C)n1	1.86%
CCC1CCCCN1C(=S)NC(=O)c1ccco1 (configuration not stated)	-4.39%
Cc1ccc(-n2c(Cc3cccs3)nnc2SCC(=O)OC(C)C)cc1	34% (active)
CN(C)c1nccc(NCc2ccccc2)c1C#N	5.61%
CC(C)N(C(=O)CSc1nnc(NC2CC2)s1)c1ccccc1	-0.35%
CC(NS(=O)(=O)c1ccc(Br)cc1)C(=O)NCC1CCCO1 (configuration not stated)	1.93%
C=CCn1cnc2scc(-c3ccccc3)c2c1=O	0.46%
O=C(CN1C(=O)/C(=C\c2ccccc2F)SC1=S)Nc1nc2ccccc2s1	7.09%
O=C(N/N=C/c1cc2c(cc1Br)OCO2)C1COc2ccccc2O1 (configuration not stated)	8.36%
Cc1ccc(Nc2nc(CSc3nnnn3-c3ccccc3)cc(=O)[nH]2)cc1	27.2% (active)
CCCc1ccc(C(=O)[C@@H]2[C@@H](C(C)=O)N3c4ccc(F)cc4C=C[C@@H]3[C@@]23C(=O)Nc2ccccc23)cc1	2.89%
Cc1c(CC(=O)N2CCN(C(=O)C3COc4ccccc4O3)CC2)c(=O)oc2c(O)c(O)ccc12 (configuration not stated)	80.7% (active)
COc1ccc(S(=O)(=O)N(C)C[C@@H]2Oc3ccc(NC(=O)Nc4c(C)noc4C)cc3C(=O)N([C@H](C)CO)C[C@@H]2C)cc1	1.97%
Cc1ccc(CNC(=O)CSc2nnc3c(n2)[nH]c2ccc(F)cc23)cc1	3.4%
O=C1C(=O)N(CCCO)C(c2ccccc2)/C1=C(\O)c1ccc(Br)cc1 (configuration not stated)	2.67%
Cc1ccc(S(=O)(=O)N2CCCCC2)cc1NC(=O)[C@@H]1CCCN1C(=O)c1cccs1	4.96%
CCn1nc(C)c(NC(=O)/C=C/c2ccc(OC)c(COc3ccc(Br)cc3)c2)c1C	7.11%
Cc1ccc(/C=C2\SC(=S)N(CCC(=O)Nc3ccc(O)cc3)C2=O)cc1	4.61%
CN(C)/C=N/c1cc(=O)n(C)c(=O)n1CC1CC1	-0.49%
COc1ccc(/C=C/C(=O)c2ccc(NS(=O)(=O)c3ccc(C)cc3)cc2)cc1O	23.6%
